PubChem BioAssay (NCI)
This is part of a sample that, as a whole, favours compounds with a hit. Of some 79,000 tested, about 15% had one in any assay. A number with no mark means an inactive call. The source made the active and inactive calls. Rule as the data show it: active = growth inhibition above about 70%; inactive = the rest.

Assays:
[1] = NCI Yeast Anticancer Drug Screen. Data for the rad50 strain (AID 155);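 also: 0% = growth of vehicle-only cultures of the same strain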; settings: S. cerevisiae rad50 strain growth inhibition; at 50.0 µM; hits give high values
Method in brief: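 DNA repair mutant yeast, compound exposure, growth read-out; inhibition is taken relative to vehicle.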

[2] = NCI Yeast Anticancer Drug Screen. Data for the mec2-1 strain (AID 157); settings: S. cerevisiae mec2-1 strain, at 50.0 µM, hits give high values
Method in brief: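 Mutant yeast (mec2-1) grown with compound; growth inhibition relative to vehicle control reported.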

[3] = NCI Yeast Anticancer Drug Screen. Data for the sgs1 mgt1 strain (AID 161);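 also: 0% = growth of cultures given vehicle only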; settings: S. cerevisiae sgs1 mgt1 strain, at 50.0 µM, hits give high values
Method in brief: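 Yeast cells carrying a defined DNA-repair defect were exposed to test compounds. Growth inhibition was measured relative to vehicle-treated controls.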

[4] = NCI Yeast Anticancer Drug Screen. Data for the cln2 rad14 strain (AID 165);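 also: 0% = growth equal to vehicle treated cultures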; settings: S. cerevisiae cln2 rad14 strain, at 50.0 µM, hits give high values
Method in brief: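 Readout is yeast growth inhibition versus vehicle-treated controls, using a strain with cln2 and rad14 alterations exposed to compound.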

[5] = NCI Yeast Anticancer Drug Screen. Data for the bub3 strain (AID 167); settings: S. cerevisiae bub3 mutant strain, at 50.0 µM, hits give high values
Method in brief: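 In this screen, a yeast mutant lacking normal mitotic checkpoint function is challenged with compound. Relative growth versus vehicle gives the inhibition value.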

[6] = NCI Yeast Anticancer Drug Screen. Data for the mlh1 rad18 strain (AID 175); settings: S. cerevisiae mlh1 rad18 strain growth inhibition; at 50.0 µM; hits give high values
Method in brief: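 Genetically defined yeast (DNA repair-deficient) exposed to compounds; growth inhibition determined relative to vehicle.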

| SMILES | growth inhibition [1] | growth inhibition [2] | growth inhibition [3] | growth inhibition [4] | growth inhibition [5] | growth inhibition [6] |
| --- | --- | --- | --- | --- | --- | --- |
| O=C(Oc1ccccc1)C(Cc1ccccc1)NC(=O)C(F)(F)F (configuration not stated) | 4.6% | 7.7% | -4.8% | 1.5% | 5.85% | -37.4% |
| c1cnc2c(c1)-n1cccc1C1(CCOCC1)NN2 | -73.5% | -30.2% | -54.5% | -11.3% | -13.3% | -40.9% |
| CCOC1Oc2ccccc2-c2nc(C)c(C#N)cc21 (configuration not stated) | 1.65% | 7.75% | 15.9% | -66.5% | 15.8% | 12.4% |
| NC(Cc1cccc2ccccc12)C(=O)O (configuration not stated) | 14.3% | -1.2% | 10.4% | -48.1% | -7.3% | 5.5% |
| COc1cc(C2=C3C(=O)OCC3Cc3ccccc32)ccc1OCc1ccccc1 (configuration not stated) | 18.9% | -0.5% | 7.5% | 5.55% | 11.1% | 29.6% |
| Cc1cc(C)c(/C(O)=C/C(=S)N2CCOCC2)c(C)c1 | 33.5% | 14.1% | 43.1% | -33% | -15.3% | 32.6% |
| CC(C)NC(=O)c1ccccc1Sc1ccccc1CN(C)C(C)C | -11.3% | 5.5% | 7.1% | 6.55% | 8.9% | 6.75% |
| C=C(CC(O)c1ccccc1)C(=O)Nc1ccccc1OC (configuration not stated) | 25.9% | 0.45% | 13.3% | 1.25% | 6.3% | 4.1% |
| Cc1cnc2[nH]c(-c3cccc4ccccc34)cc(=O)c2c1 | 13.2% | 7% | 16.1% | -6.6% | 14.9% | -21.6% |
| COC(=O)CC(=O)C[P+](c1ccccc1)(c1ccccc1)c1ccccc1 | 6.5% | -19.1% | 14.8% | 18.4% | -18.1% | 5.4% |
| CCOC(=O)c1cc2c(ccc3cc(C(=O)OCC)[nH]c32)[nH]1 | 21.9% | 26.1% | 26.8% | 4.2% | 24.4% | -11.3% |
| COc1ccc(N=Nc2c(-c3ccccc3)nn(C(=O)CC(=O)Nc3cccc(Cl)c3)c2-c2ccccc2)cc1 | -2.65% | 5.9% | -6.3% | 12.6% | 26.3% | -13.5% |
| C(=Nc1ccc2c(c1)Cc1ccccc1-2)c1ccccn1 | 61.8% | -35.5% | 24.3% | 16.9% | -22.8% | 49.4% |
| COc1ccc2c(c1)C(=O)[C@]1(C)C3(C)OC(=O)C(c4ccccc43)[C@]21C (some centres not stated) | 2.6% | -8.6% | -13.8% | 9.3% | -17.6% | 12.6% |
| O=C(N/C(=C\c1ccccc1Cl)c1nc2ccccc2[nH]1)c1ccccc1 | -20.5% | -15.1% | -23% | 10.2% | 38.9% | 10% |
| COc1cc(CNc2nc3c(NC(C)=O)cc(C(F)(F)F)cc3nc2-c2ccccc2)cc(OC)c1OC | -16.1% | -15.8% | -32.3% | -4.35% | 10.8% | -10.3% |
| COc1ccc2c(c1)CCCN1CCc3cc(OC)c(OC)cc3C21 (configuration not stated) | 21.1% | 60.8% | -21.3% | -8.85% | 4.5% | -17.7% |
| CC1(CCl)Nc2ccccc2C(=O)N1c1ccc(F)cc1 (configuration not stated) | -7.55% | -21.9% | -0.9% | 1.4% | 14.6% | -3.35% |
| C=C(C)COC(OCC(=C)C)C(C)C | 26.4% | 3.05% | 3.45% | 9.35% | 22.2% | 12.2% |

| SMILES | growth inhibition [1] | growth inhibition [2] | growth inhibition [3] | growth inhibition [4] | growth inhibition [5] | growth inhibition [6] |
| --- | --- | --- | --- | --- | --- | --- |
| Nc1ccc(N)c(Cl)c1 | -19.4% | -15.8% | -19.8% | 14.7% | -7.3% | -2.85% |
| Cc1ccc(C2=CC(=O)/C(=C\C(=O)c3ccc(Br)cc3)O2)c(C)c1 | 76.8% (active) | 77.8% (active) | 62.1% | 34.8% | 52.2% | 71.9% (active) |
| CC(C)=CCCC(C)C1CCC2C3CC=C4CC(O)CCC4(C)C3CCC12C (configuration not stated) | 34.5% | 45% | 48.2% | 34.4% | 12.9% | 72.3% (active) |
| C[N+](C)([O-])Cc1cccc(NC(=O)c2ccc(C(=O)Nc3cccc(C[N+](C)(C)[O-])c3)cc2)c1 | -4.3% | 1.25% | -8.2% | 1.3% | -12.8% | -7.95% |
| C[CH2][Sn]([CH2]C)([O]C(=O)c1ccc(F)cc1)[O][Sn]([CH2]C)([CH2]C)[O]C(=O)c1ccc(F)cc1 | -7.3% | -2.8% | -16.4% | 23.6% | 12.6% | -9.05% |
| CCCCNC(=O)CSc1cc(Cl)c(Cl)cc1Cl | 15.2% | 9.1% | 16.6% | 19.1% | 25.6% | 13.2% |
| Nc1nc(-c2ccccc2)c(N=Nc2cc(Cl)ccc2Cl)s1 | 4.5% | 1% | -2.3% | -5.05% | 8.2% | -2.1% |
| CN(C(=O)c1cccs1)C(=S)N1CCN(c2ccccn2)CC1 | -84.2% | -57.6% | -2.4% | -11.8% | -7.85% | -29.6% |
| O=C1OC2=C(CCCC2)C(N2CCCCC2)C12SCCCS2 (configuration not stated) | 3.65% | 14.4% | -6.75% | 11.4% | 5% | 2.55% |
| O=C(NNC1=NCCN1Cc1ccccc1)c1cccc(Cl)c1 | -6.1% | -25.4% | 13.3% | 14.6% | -0.8% | 2.15% |
| C=Cc1c(Cl)cccc1Cl | 0.25% | -8.85% | -5.55% | 3.5% | -18.6% | -11.3% |
| COc1ccc2c(c1OC)C(Cc1ccccc1)N1CCc3cc4c(cc3C1C2)OCO4 (configuration not stated) | 21.4% | 59% | 48% | 50.8% | 51.6% | 77.8% (active) |
| CCN(CC)Cc1cc(C)c(O)c(N=Nc2cc(OC)c(N=Nc3ccc([N+](=O)[O-])cc3)cc2OC)c1C | 16% | 12.4% | 34.1% | 34.1% | 4.7% | 50.1% |
| CN(C)CCCN(c1nc2cc(Cl)ccc2o1)c1nc2cc(Cl)ccc2o1 | 33.7% | 17.1% | 36.1% | 52.9% | 8.7% | 48.5% |
| O=C(CN1CCCCC1)NC(=O)c1ccccc1 | -8.8% | -11.6% | -7.8% | -9.15% | 0.65% | -7.5% |
| CCOC(=O)c1cc(-n2nnc3ccccc32)cn1C | -4.7% | -23.4% | 0.35% | -3.6% | 19.4% | -0.65% |
| O=C/C(=C1/C=Cc2cc([N+](=O)[O-])ccc2S1)c1ccccc1 | -6.5% | -18.8% | -11% | -14.8% | -9.05% | -6.6% |
| Cc1cccc[n+]1CC(=O)c1ccccc1[N+](=O)[O-] | -5% | 6.85% | -3.3% | -6.55% | -20.6% | 8.1% |
